Hits are enriched below; roughly 3.7% of the tested compounds scored in any of these assays.
GPR7 antag: GPR7 receptor antagonists, primary screen, cell-based, fluorescence, single concentration; hit rate 1.1% among 290,000; AID 1861, 2009; Neuropeptides B/W receptor type 1 (Homo sapiens), P48145; inhibition, % at 4.4 µM; GPR7-expressing cells, fluorescence antagonist assay; in the data active = inhibition above about 16%, passing the limit was not always enough;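 also: cells stimulated with the agonist NPW; 0% = agonist with vehicle and 100% = vehicle without agonist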
Kir21 inh: inhibitors of mouse Kir2.1 inward-rectifier potassium channel; Inward rectifier potassium channel 2 (Mus musculus), P35561; HEK293-Kir2.1, FluxOR thallium flux fluorescence; hits give low values; B-score at 10 µM; AID 1672, 2009; hit rate 0.85% among 310,000;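 active = fluorescence ratio B-score at or below minus 3 SD of library scores, with starting-brightness B-score within 2 SD, cut at about -4.2 in these data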;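 also: channel flux triggered by added potassium and thallium sulfate stimulus; B-score of peak minus minimum fluorescence over baseline after thallium stimulus; more negative B-score means stronger Kir2.1 block with less thallium influx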
TMEM16A act: TMEM16A chloride channel activators or potentiators, primary screen, cell-based, HTS | B-score at 10 µM | AID 623877, 2012 | hit rate 0.3% among 340,000 | Anoctamin-1 (Mus musculus), Q8BHY3 | HEK293 TMEM16A/YFP-H148Q/I152L, iodide quench fluorescence; hits give low values;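 active = fluorescence-ratio B-score plate-corrected deviation score at least 3 library SD below zero, with starting fluorescence score within 5 deviations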;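 also: channel opened by trigger with iodide after compound preincubation; score built on the fluorescence ratio of max minus min over baseline; more negative score means more quench and so TMEM16A activation or potentiation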
CHT inh: inhibitors of human choline transporter CHT; High affinity choline transporter 1 (Homo sapiens), Q9GZV3; CHT-expressing cells, membrane potential dye, choline response; hits give low values; B-score at 10 µM; hit rate 0.86% among 310,000;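 active = B-score over 3 SD under the library average, and starting fluorescence ratio not unusually high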;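 also: choline stimulus applied at its EC90 after an EC20 pre-addition; B-score computed on integrated fluorescence ratio after choline addition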
CHT PAM: CHT positive allosteric modulators, primary screen, cell-based, membrane potential dye, choline EC20; CHT-expressing cells; hits give high values; LV-AA mutant CHT in HEK293 cells; hit rate 0.49% among 310,000; B-score at 10 µM; AID 488977, 2010; High affinity choline transporter 1 (Homo sapiens), Q9GZV3;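 active = initial fluorescence not abnormally high and integrated response B-score, plate-corrected, over 3 SD above library mean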
ANO1 block: TMEM16A chloride channel inhibitors, primary screen, cell-based, HTS | hit rate 1.2% among 310,000 | normalized B-score (activity score, 25-100; higher = stronger inhibition) at 10 µM | Anoctamin-1 (Mus musculus), Q8BHY3 | AID 588511, 2011 | HEK293 TMEM16A/YFP iodide influx fluorescence, ionomycin;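 active = ratio plate-corrected score three or more library SD toward inhibition, starting fluorescence score within five deviations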;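 also: score derived from kinetic fluorescence span divided by baseline fluorescence per well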
CHT inh conf: CHT inhibitors, confirmation, cell-based, membrane potential dye, duplicate; shares compounds with CHT inh; CHT-expressing cells, choline membrane potential dye; LV-to-AA substituted CHT, HEK293 cells; CHT activity remaining % of control (hits give low values), % at 10 µM; hit rate 70% among 2,400;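 active = choline transporter activity left, mean of duplicates at 10 µM, below buffer-only control mean minus 3 SD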;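 also: depolarization triggered by choline at its EC90 following an EC20 pre-addition; 0% = hemicholinium-3 full block and 100% = buffer-only control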
HEK293 MPD ctr: membrane potential effects in parental HEK293, counter-screen for CHT inhibitor project, cell-based, membrane potential dye. shares compounds with CHT inh. choline response; active = decrease or increase beyond buffer ±3SD. membrane potential ratio readout (active if shifted either direction beyond buffer ±3SD; no single direction) at 10 µM. hit rate 4% among 2,400. AID 493222, 2011;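 also: parental cells lack the transporter so any hit is non-specific; ratio is peak minus trough fluorescence over baseline after EC90 choline challenge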
TMEM16A reconf: TMEM16A chloride channel inhibitors, confirmation, cell-based, re-confirmation | shares compounds with ANO1 block | HEK293 TMEM16A/YFP-H148Q, iodide quench fluorescence; ionomycin added to raise cell calcium | inhibition, % at 10 µM | hit rate 39% among 2,300;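 active = mean duplicate percent inhibition, scaled so buffer wells are 0 and the reference blocker 100, over three buffer SD above buffer mean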
HEK293 Ca mobil: calcium mobilization in TMEM16A/YFP HEK293 cells, confirmation, counter-screen for TMEM16A inhibitor project; shares compounds with ANO1 block; Fluo4 calcium mobilization; calcium response (% of ionomycin), % at 10 µM; hit rate 2% among 2,300;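 active = duplicate-averaged calcium signal over 20% of the ionomycin maximum, relative to buffer baseline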;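 also: each well's signal is peak minus trough fluorescence divided by its pre-addition baseline; 0% = buffer wells and 100% = ionomycin wells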
Parental YFP cnt: iodide YFP quench changes in parental YFP-HEK293, counter-screen for TMEM16A inhibitor project, cell-based. shares compounds with ANO1 block. ionomycin. YFP ratio F(max-min)/F0 at 10 µM. AID 652233, 2013. 2,300 tested, under 10 active;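 active = yellow fluorescent protein signal ratio exceeding the buffer control mean by over 5 SD of those controls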;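 also: ratio is mean of duplicate wells from kinetic YFP trace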
ClC-1 inh: ClC-1 chloride channel inhibition, selectivity assay for TMEM16A inhibitor project, cell-based, voltage-dependent ClC-1; shares compounds with ANO1 block; CHO ClC-1-YFP, iodide influx fluorescence quench; iodide control reads 0, buffer control 100; ratio percent, % at 10 µM; 2,300 tested, under 10 active;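 active = duplicate-mean ratio percent above the mean of iodide-only control wells, which defines zero, plus 5 of their SD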;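 also: higher percent means stronger block of ClC-1 iodide influx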
Target sequence (P35524 whole entry, looked up): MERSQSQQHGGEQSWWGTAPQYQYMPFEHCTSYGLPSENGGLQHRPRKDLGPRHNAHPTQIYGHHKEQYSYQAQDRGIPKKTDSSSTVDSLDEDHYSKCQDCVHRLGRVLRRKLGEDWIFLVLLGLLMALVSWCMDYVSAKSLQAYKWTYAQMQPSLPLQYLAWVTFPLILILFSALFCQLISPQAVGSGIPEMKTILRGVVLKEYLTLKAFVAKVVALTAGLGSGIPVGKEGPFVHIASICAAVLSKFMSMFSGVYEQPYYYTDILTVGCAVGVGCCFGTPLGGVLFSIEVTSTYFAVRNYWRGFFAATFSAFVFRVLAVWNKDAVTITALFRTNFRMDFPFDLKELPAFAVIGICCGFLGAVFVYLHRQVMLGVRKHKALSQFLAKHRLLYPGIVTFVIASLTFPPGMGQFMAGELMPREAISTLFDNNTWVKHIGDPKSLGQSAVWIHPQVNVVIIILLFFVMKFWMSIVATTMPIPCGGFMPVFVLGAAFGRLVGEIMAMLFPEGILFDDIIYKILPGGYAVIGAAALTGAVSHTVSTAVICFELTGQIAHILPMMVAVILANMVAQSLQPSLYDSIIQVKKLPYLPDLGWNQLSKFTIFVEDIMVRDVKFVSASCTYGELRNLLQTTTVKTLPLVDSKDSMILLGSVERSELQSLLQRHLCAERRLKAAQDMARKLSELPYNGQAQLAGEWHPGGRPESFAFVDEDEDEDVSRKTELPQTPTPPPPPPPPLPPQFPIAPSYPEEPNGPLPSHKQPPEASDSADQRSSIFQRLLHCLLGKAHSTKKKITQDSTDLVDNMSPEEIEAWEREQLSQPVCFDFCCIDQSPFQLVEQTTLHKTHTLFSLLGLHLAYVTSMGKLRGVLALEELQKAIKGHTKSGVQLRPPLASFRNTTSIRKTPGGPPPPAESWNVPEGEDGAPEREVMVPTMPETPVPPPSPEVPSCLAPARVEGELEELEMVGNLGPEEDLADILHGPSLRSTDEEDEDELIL
Numbers without * were called inactive; i = inactive; · = not tested or not shown.

SMILES | GPR7 antag | Kir21 inh | TMEM16A act | CHT inh | CHT PAM | ANO1 block | CHT inh conf | HEK293 MPD ctr | TMEM16A reconf | HEK293 Ca mobil | Parental YFP cnt | ClC-1 inh
Nc1cc(S(=O)(=O)N2CCCCC2)ccc1Oc1ccc(Cl)cc1 | 7 | 1.1 | i | -9.4* | i | 100* | i | i | i | i | -1.1 | -14
CC(C)c1ccc(S(=O)(=O)/N=C2\C=C(NS(=O)(=O)c3ccccc3)C(=O)c3ccccc32)cc1 | -8 | -3 | i | -10* | i | 100* | 39%* | i | 91%* | i | -0.92 | -24
CCC(Oc1ccccc1)C(=O)Nc1nnc(C(F)(F)F)s1 (stereo unspecified) | 2 | · | i | -5.1* | i | 100* | i | i | 20%* | i | -0.97 | -20
Cc1ccc(OCc2cnc(Cl)s2)c(C)c1 | -5 | 0.33 | i | i | i | i | · | · | · | · | · | ·
COc1ccc(CCNc2nc(-c3ccc(O)cc3)cs2)cc1OC | -13 | -4.6* | i | -5* | i | 100* | i | i | 30%* | i | -0.96 | -32
COC(=O)c1ccc(C2/C(=C(\O)c3ccc4c(c3)OCCO4)C(=O)C(=O)N2c2nnc(C)s2)cc1 (stereo unspecified) | -4 | -1.3 | i | i | i | i | · | · | · | · | · | ·
Cc1cc(=O)oc2cc(OCC(=O)c3ccccc3)ccc12 | 2 | 0.36 | i | i | i | i | · | · | · | · | · | ·
COC(=O)CN(c1cc([N+](=O)[O-])ccc1OC)S(C)(=O)=O | -23 | -1 | i | i | i | i | · | · | · | · | · | ·
CC1(C)CC(NCCN2CCN(C3=CC(=C(C#N)C#N)CC(C)(C)C3)CC2)=CC(=C(C#N)C#N)C1 | -4 | 0.09 | i | i | i | i | · | · | · | · | · | ·
Cc1ccc(S(=O)(=O)Oc2ccccc2/C=C2/SC(=O)NC2=O)cc1 | -19 | -2 | i | -6* | i | 25* | 57%* | i | i | i | -0.9 | -11
O=C(Nc1nnc(C(F)(F)F)s1)C1COc2ccccc2O1 (stereo unspecified) | -8 | 1.4 | i | -5.4* | i | 100* | 49%* | i | 30%* | i | -1.1 | -17
COc1ccc(OC)c(C(=O)c2c(C)oc3cc([N+](=O)[O-])c(O)c([N+](=O)[O-])c23)c1 | 18 | 1.7 | i | i | i | i | · | · | · | · | · | ·
Cc1cnc(C(=O)N2CCN(c3ccc(C(F)(F)F)cn3)CC2)cn1 | -2 | 0.94 | i | i | i | i | · | · | · | · | · | ·
CCOc1cc(/C=C2\N=C(SC)SC2=O)cc([N+](=O)[O-])c1OC(C)=O | -3 | -0.5 | i | -5.2* | i | 100* | 65%* | i | i | i | -0.94 | -3

Bioassay records as filed in PubChem BioAssay.
